This passage reports inhibition results from PubChem BioAssay AID1578 (Sanford-Burnham Center for Chemical Genomics, 2009).

Out of some 290,000 compounds screened, about 3,000 (1%) were called active. The full list was thinned out, with actives kept by preference. Values without a mark were called inactive. Rule as the data show it: active = inhibition mostly above about 36% (no sharp cut-off); inactive = mostly below about 34%.

What is called inhibition is the drop in the measured response relative to a control, in per cent.

This assay can be described thus: inhibition of NOD1-driven NF-kB reporter – cell-based, luminescence, uHTS, primary screen (AID 1578).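 Also: HEK-293T reporter cells stimulated with the NOD1 agonist gamma-tri-DAP.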 To be noted: NOD1-driven NF-kB luciferase reporter cells, at 4 µM, stronger effect = higher value.
With `CCCSc1nsc(NC(=O)Nc2ccc(F)cc2F)n1`, the inhibition is 43%.
The result for `COc1ccc(C)cc1N(C(=O)c1ccc(C#N)cc1)C1=NC(C)(C)CS1` reads -8.3%; that for `O=C(O)c1ccc(N/N=C/c2ccc(C(F)(F)F)cc2)cc1`, 17.4%.
For `COc1ccc2c(c1OC)C(=O)N(c1cccc(C(F)(F)F)c1)C2` the value was -67.5%.
The result for `O=C(COc1ccccc1Cl)NCCCNC(=O)c1cnccn1` reads 27.3%; that for `CCC(C)(C(=O)NC1CCCCC1)N(C(=O)CNC(C)=O)c1c(C)n(C)n(-c2ccccc2)c1=O` (centres undefined), -13.9%.
`O=C(Nc1ccncc1)Nc1cccc(C(F)(F)F)c1`: the inhibition was 3.5%.
Turning to `O=C(O)c1cccc(CN2C(=O)S/C(=C/c3ccccc3[N+](=O)[O-])C2=O)c1`, the inhibition is 3.9%.
For `O=C(/C(=C/O)N=Nc1ccccc1)c1cccs1` the value was -9.4%.
For `CCOC(=O)c1cnn(-c2ccccc2)c1-n1cccc1C(=O)C(=O)N(CC)CC` the value was 42.8% (active).
For `COc1ccc(C(=O)CN2C(=O)c3ccccc3C2=O)cc1` the value was -9.8%; for `c1ccc(COc2cccc(CNCc3cccnc3)c2)cc1`, -20%; for `CC(=O)c1c(C)[nH]c(C(=O)Nc2nc(-c3ccc(Cl)cc3)cs2)c1C`, 66.1%.
For the molecule `O=C(NCC1CCCO1)c1cccc(Oc2ccc([N+](=O)[O-])cc2)c1` (centres undefined), the inhibition was -20.6%.
For `Cc1ccc(-n2c(SCC(=O)Nc3ccc(C(=O)O)cc3)nnc2-c2ccncc2)cc1` the value was -9.4%.
For `O=C(c1ccccc1-c1nc(-c2ccccc2)no1)N1CCCC1` the value was -35%; for `O=c1c2[nH]c3ccc(F)cc3c2ncn1CCN1CCOCC1`, -10.5%.
For `O=C(c1noc2c1CCc1ccccc1-2)N1CCc2ccccc2C1` the value was -25%; for `CN1C(=O)c2cccc(NC(=O)CCc3ccccc3)c2C1=O`, -23%; for `CN1/C(=C\C(=S)NC(=O)c2ccccc2Cl)C(C)(C)c2ccccc21`, -48.3%.
`N=c1sccn1CC(=O)Nc1cccc(Oc2ccccc2)c1`: the inhibition was 16.7%.
Take `CC[C@@H]1CC=C[C@H]2[C@H]1C(=O)N(Cc1ccccc1)[C@H]2c1ccc(C(F)(F)F)cc1`: the inhibition was -2.1%.
As for `CCCNCc1cc(OC)c(OCC(=O)Nc2ccccc2)cc1Br`, the inhibition is -23.4%.
For `CC1CN(C(=O)COC(=O)c2cc(Cl)ccc2[N+](=O)[O-])CC(C)O1` (centres undefined) the value was -25.3%; for `CC(C)(C)c1ccc(C(=O)N2CCN(c3nc4ccccc4o3)CC2)cc1`, 28.1%.
For `C=C(C)CN(CC)C(=O)CC1C(=O)NCCN1CC(C)(C)C` (centres undefined) the value was -7.4%; for `N#Cc1c(-c2ccccc2)cc(-c2ccccc2)nc1SCc1nnc(-c2ccccc2)o1`, 12.9%; for `Cc1ccc(C)c(OC(=O)c2cccnc2)c1`, -20.5%.
Turning to `O=C(N/N=C\c1cccc([N+](=O)[O-])c1O)C1COc2ccccc2O1` (centres undefined), the inhibition is -14.4%.
For `COc1ccc(/C(C)=N/NC(=O)c2nnn(-c3nonc3N)c2CN(C)c2ccccc2)cc1` the value was -7.2%.
The result for `Cc1cccc(-n2ncc3c(N4CCCC4)ncnc32)c1` reads -40.5%.
The result for `COc1cc(OC)cc(C(=O)OC/C(O)=C(\C#N)c2nc3ccccc3[nH]2)c1` reads -0.4%; that for `O=C(OCCN=C1NS(=O)(=O)c2ccccc21)c1ccccc1F`, 31.5%; that for `COc1ccc(-c2nnc(SCC(=O)N(Cc3ccccc3)C(C)(C)C)o2)cc1OC`, 58.8% (active).
For the molecule `Cc1ccsc1/C=N/N1CCOCC1`, the inhibition is -33.4%.
Take `COc1ccc(-c2csc(N3CCN(c4cc(C)nc5ccccc45)CC3)n2)cc1OC`: the inhibition was 54.5% (active).
For `Cc1sc(NC(=O)Nc2ccccc2)c(C(N)=O)c1C` the value was -40.3%; for `COC(=O)c1ccc(N2CCN(S(=O)(=O)c3ccccc3)CC2)c([N+](=O)[O-])c1`, -18.3%.
For `COc1ccc(CCNC(=O)c2ccc3c(c2)N(Cc2ccc(F)cc2)CCS3)cc1OC` the value was -34.1%; for `COc1ccc(-c2cn(-c3ccccc3)c(=S)[nH]2)cc1OC`, -4.4%.
For `Cc1ccccc1-c1nc(-c2ccccn2)no1` the value was 11.7%.
`Cn1cnc([N+](=O)[O-])c1Sc1nnc(-c2cccnc2)n1C`: the inhibition is -5.6%.
For `CCOc1cccc(-c2cc(C(=O)Nc3ccon3)c3ccccc3n2)c1` the value was -14%.
`CCOC(=O)c1ccc(Nc2c(OCC)c(=O)c2=O)cc1`: the inhibition is 8%.
The result for `CCOC(=O)c1c(C)[nH]c(C(=O)C(C)Cl)c1C` (centres undefined) reads 58.6% (active).
`CC(NC(=O)OC1CCCCC1)N1C(=O)C2C3C=CC(C3)C2C1=O` (centres undefined): the inhibition is -1.3%.
The result for `CCn1cc(CN2CCC(C(=O)Nc3cccc(-c4cscn4)c3)CC2)cn1` reads -27.3%; that for `Cc1nc(SCC(=O)NCc2ccco2)c2oc3ccccc3c2n1`, -2.6%; that for `Cc1cccc(Nc2nc(N)nc(CN3CCC(C)CC3)n2)c1C`, -38.2%.
In the case of `CC(C)(C)c1ccc(OCc2ccc(C(=O)NN)o2)cc1`, the inhibition is -4.2%.
For `Cc1cc(-c2ccc(C)c(S(=O)(=O)NCc3cccc(Br)c3)c2)on1`, the inhibition is -20.4%.
`COc1ccc(C(=O)CSc2n[nH]c(N)n2)cc1`: the inhibition is -10%.
The result for `COc1ccc(/C=N/Nc2nncc3ccccc23)cc1` reads 0.2%; that for `O=C(CSCC(=O)Nc1ccccc1)N/N=C/c1c(O)ccc2ccccc12`, 86.4% (active).
For `Cc1ccsc1/C=N/Nc1ccc(C(=O)O)cc1` the value was -2.3%; for `O=S(=O)(/N=C(\Sc1ccc(Cl)cc1)c1ccccc1)c1ccccc1`, 3.3%; for `CCCCNC(=S)Nc1ccccc1Cc1ccccc1`, -3.1%.
For `O=C(Nc1cccc(Cn2cccn2)c1)c1cc2c(s1)CCCC2` the value was 34.5% (active).
Consider `OCCC1CN(Cc2cccc3nonc23)CCN1C1CCCCC1` (centres undefined), for which the inhibition was -25.9%.
As to `COc1ccc(C(=O)NCc2ccc(-c3nc4ccccc4s3)cc2)cc1OC`, the inhibition is -86.1%.
The result for `CCCCCCc1cc2cc(C(=O)Nc3ccccc3OC)c(=O)oc2cc1O` reads -4.9%; that for `Cc1cc(OCCCCCn2ccnc2)cc(C)c1Cl`, 48% (active).
The result for `NC(=O)c1ccccc1NC(=O)Cc1cccs1` reads -10.4%; that for `COc1ccc(CCNC(=S)Nc2cccc(C)c2C)cc1`, -19.9%.
For `O=C(O)c1ccc(C=C(c2nc3ccccc3s2)c2nc3ccccc3s2)cc1` the value was 63.5% (active).
For the molecule `COc1ccc2[nH]c(C)cc(=O)c2c1`, the inhibition was -7.4%.
For `Cn1ncc2c(NNC(=O)c3ccc(O)cc3)ncnc21` the value was -28%; for `CCN1CCN(C(=O)COCc2cc(-c3ccc4c(c3)OCO4)on2)CC1`, -17.7%; for `O=C(Nc1cccnc1)Nc1cc(Cl)cc(Cl)c1`, 76.8% (active).
As to `Cc1ccc(C(=O)NC(=S)/C=C2\N(C)c3ccccc3C2(C)C)cc1`, the inhibition was 15.2%.
The result for `Cc1ccc(-c2csc(N3CCN(CCCn4c(C(F)(F)F)nc5ccccc54)CC3)n2)cc1` reads -23%.
The result for `Cc1cc(C)[n+](-c2ccc(C(C)C)cc2)c2[nH]c(=O)[nH]c(=O)c12` reads -20.8%; that for `Cc1cc2oc(=O)cc(Cn3ccnc3)c2cc1Cl`, 0.9%; that for `COc1ccc(/C=C/C(=O)C(C(N)=O)=C2SCCS2)cc1`, -16.2%.
The result for `CC(Sc1nc(N)cc(=O)[nH]1)C(=O)NC1CCCCC1` (centres undefined) reads -12%; that for `COc1ccc(NC(=O)c2ccccc2NS(=O)(=O)c2ccc(C)cc2)c([N+](=O)[O-])c1`, 58.5%.
With `COc1ccc(CCNC(=O)c2nnn(CC(=O)Nc3ccc(C)cc3C)c2N)cc1OC`, the inhibition was -14.4%.
For `c1ccc(CNc2ncnc3sccc23)cc1` the value was 31.8%.
The result for `Cc1cc(C)c(C)c(S(=O)(=O)NCC(=O)NCC2CCCCC2)c1C` reads -8.5%; that for `Cc1nn(CC(=O)N2CCC(C(N)=O)CC2)c(=O)c2nn(-c3ccccc3)c(C)c12`, -5.3%.
For `Nc1nc(-c2ccccc2)cc(N2CCCCC2)n1` the value was 6.2%; for `CN(C)CCNC(=O)c1c(CSc2ccccc2)noc1C(=O)NCc1ccccc1`, -3.7%.
For the molecule `CCN(CC)S(=O)(=O)c1ccc(C(=O)NCCCn2ccnc2)cc1`, the inhibition was -65.6%.
For `Nc1cc(-c2ccc(Br)cc2)nn1Cc1ccccc1` the value was 46.7% (active); for `Cc1ccc(C(=O)COC(=O)CN2C(=O)C3C4CC(C(Br)C4Br)C3C2=O)cc1` (centres undefined), -29.5%.
For the molecule `CCCCC(=O)N/N=C/c1ccc(Sc2cccc3cccnc23)o1`, the inhibition was -12.8%.
Consider `NC(=O)c1cc2cc(Cl)ccc2oc1=Nc1cccc(C(F)(F)F)c1`, for which the inhibition was -9.4%.
For `C(=N\Nc1nc2ccccc2[nH]1)/c1ccccc1` the value was -71.3%; for `C=CCN(CC=C)C(=O)c1cccc(OC2CCN(S(=O)(=O)N(C)C)CC2)c1`, 8.4%; for `Fc1ccc(NC(=S)Nc2ccc(F)c(Cl)c2)cc1Cl`, 74.1% (active).
For `O=C(Nc1cc2ccccc2oc1=O)c1ccccc1` the value was 22.4%; for `CCc1ccn2cc(-c3cc(-c4ccccc4)no3)nc2c1`, 45.6% (active); for `CCOC(=O)c1[nH]c2ccccc2c1NC(C)=O`, 2.4%.
Take `COc1ccc(S(=O)(=O)Nc2nc3ccccc3nc2Nc2ccc3c(c2)OCO3)cc1`: the inhibition is 7%.
